Compounds without any hit were thinned out: in the full panel of roughly 83,000, 20% have a hit.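 Results are percent growth after 48 hours of single-concentration exposure. 100 means growth as in untreated cells, lower positive values show inhibition; negative values down to -100 show cell death.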 A number with no mark means an inactive call. Active and inactive are the calls of the source. Rule for the calls: active = growth percent below 10; inactive = the rest.
Columns and labels:
Assay in all cases: NCI-60 one-dose screen, 48 h (100 = growth as untreated, 0 = no growth, -100 = all killed)
[1] = test system: SR leukemia; conditions: 10 µM unless noted
[2] = test system: RPMI-8226 leukemia; conditions: 10 µM unless noted
[3] = test system: OVCAR-8 ovarian; conditions: 10 µM unless noted
[4] = test system: OVCAR-5 ovarian; conditions: 10 µM unless noted
[5] = test system: SK-OV-3 ovarian; conditions: 10 µM unless noted
[6] = test system: IGROV1 ovarian; conditions: 10 µM unless noted
[7] = test system: OVCAR-3 ovarian; conditions: 10 µM unless noted
[8] = test system: HS 578T breast; conditions: 10 µM unless noted
[9] = test system: NCI/ADR-RES ovarian; conditions: 10 µM unless noted
[10] = test system: BT-549 breast; conditions: 10 µM unless noted
[11] = test system: MDA-MB-435 melanoma; conditions: 10 µM unless noted
[12] = test system: SW-620 colon; conditions: 10 µM unless noted
[13] = test system: MCF7 breast; conditions: 10 µM unless noted
[14] = test system: HCT-116 colon; conditions: 10 µM unless noted
[15] = test system: HCC-2998 colon; conditions: 10 µM unless noted
[16] = test system: KM12 colon; conditions: 10 µM unless noted
[17] = test system: OVCAR-4 ovarian; conditions: 10 µM
[18] = test system: T-47D breast; conditions: 10 µM unless noted

With `C=C(C)[C@@H]1CC[C@]2(COCCC#N)CC[C@]3(C)[C@H](CC[C@@H]4[C@@](C)(CCCNCCC#N)[C@H](C(=C)C)CC[C@]43C)[C@@H]12` the growth [1] was 19.1% [100 µM], the growth [2] was -37.1% [100 µM] (active) and the growth [3] was 3.88% [100 µM] (active). The growth [4] was 36.7% [100 µM], the growth [5] was 65.1% [100 µM] and the growth [6] was 7.81% [100 µM] (active). The growth [7] was -0.365% [100 µM] (active), the growth [8] was 22.2% [100 µM] and the growth [9] was 46.3% [100 µM]. For the same molecule, the growth [10] was 41% [100 µM], the growth [11] was 1.59% [100 µM] (active) and the growth [12] was -38.3% [100 µM] (active). For the same molecule, the growth [13] was 9.79% [100 µM] (active), the growth [14] was -53.8% [100 µM] (active) and the growth [15] was 12.9% [100 µM]. It also gave a growth [16] of 27.4% [100 µM].

`Nn1c(Nc2ccc(S(=O)(=O)Nc3ncccn3)cc2)nnc(/C=C/c2c(O)ccc3ccccc23)c1=O` showed a growth [1] of 89.7%, a growth [2] of 72.4% and a growth [3] of 93.4%. The growth [17] was 75.8%, the growth [5] was 84.2% and the growth [6] was 82.9%. It also gave a growth [7] of 80.1%, a growth [8] of 94.9% and a growth [9] of 94.6%. The growth [18] was 70.9%, the growth [10] was 101% and the growth [11] was 95.2%. The growth [12] was 94%, the growth [13] was 76.6% and the growth [14] was 89.9%. It also gave a growth [15] of 114% and a growth [16] of 82.9%.

For `Cc1ccc(Cn2c(O)c(N=NC(=O)c3ccc(S(N)(=O)=O)cc3)c3ccccc32)cc1`, the growth [1] was 104%, the growth [2] was 91.7% and the growth [3] was 92.7%. For the same molecule, the growth [4] was 109%, the growth [5] was 109% and the growth [6] was 107%. It also gave a growth [7] of 107%, a growth [8] of 101% and a growth [9] of 108%. For the same molecule, the growth [18] was 83.7%, the growth [11] was 102% and the growth [12] was 100%. For the same molecule, the growth [13] was 95%, the growth [14] was 102% and the growth [15] was 114%. The growth [16] was 106%.

For `CCOc1cc(/C=N\NC(=O)N/N=C/c2ccc(O)c(OCC)c2)ccc1O`, the growth [1] was 12.2%, the growth [2] was 32.8% and the growth [3] was 52%. For the same molecule, the growth [4] was 66.8%, the growth [5] was 16.2% and the growth [6] was 59.4%. The growth [7] was -34.7% (active), the growth [9] was 51.6% and the growth [18] was 29.5%. It also gave a growth [12] of 20.9%, a growth [13] of 17.4% and a growth [14] of 24.8%. The growth [15] was 41% and the growth [16] was 21.2%.

For `COc1ccc(/C=C/C=C\C(=O)c2ccc(-n3ccnc3)cc2)cc1`, the growth [1] was 82.1%, the growth [2] was 71.5% and the growth [3] was 86.4%. For the same molecule, the growth [4] was 103%, the growth [5] was 97% and the growth [6] was 93.5%. It also gave a growth [7] of 96.7%, a growth [9] of 104% and a growth [18] of 58.1%. It also gave a growth [10] of 50%, a growth [11] of 92.8% and a growth [12] of 98.4%. The growth [13] was 79.5%, the growth [14] was -76.2% (active) and the growth [15] was 99.9%. The growth [16] was 92.8%.

In the case of `C=C(C)[C@@H]1CC[C@]2(C(=O)NCCNCCNCCN)CC[C@]3(C)[C@H](CC[C@@H]4[C@@]5(C)CCC(=O)C(C)(C)[C@@H]5CC[C@]43C)[C@@H]12`, the growth [1] is reported as 4.96% [100 µM] (active), the growth [2] is reported as -30.7% [100 µM] (active) and the growth [3] is reported as -75% [100 µM] (active). The growth [4] was -44.1% [100 µM] (active), the growth [6] was -84.8% [100 µM] (active) and the growth [7] was -72.5% [100 µM] (active). The growth [8] was 47.8% [100 µM], the growth [9] was -73.3% [100 µM] (active) and the growth [18] was -4.36% [100 µM] (active). For the same molecule, the growth [10] was 58.3% [100 µM], the growth [12] was -76.7% [100 µM] (active) and the growth [13] was -58% [100 µM] (active). The growth [14] was -80.7% [100 µM] (active), the growth [15] was -90% [100 µM] (active) and the growth [16] was -81.9% [100 µM] (active).

Work on `CCOC(=O)C(C(C)=O)c1nc2sc3cc(Cl)c(Cl)cc3n2c(=O)c1C#N` (centres undefined) yielded a growth [1] of 105%, a growth [3] of 92.8% and a growth [4] of 122%. The growth [17] was 94.5%, the growth [5] was 83.2% and the growth [7] was 112%. The growth [8] was 114%, the growth [9] was 106% and the growth [18] was 78%. The growth [11] was 106%, the growth [12] was 116% and the growth [13] was 65.4%. The growth [14] was 101%, the growth [15] was 106% and the growth [16] was 98.6%.
